The target in the first assay is C1QTNF1. Nature of the assay: pooled miR-30 sensor sort-seq; sequence = guide strand. The conditions noted are these: shRNA.
For TAGAGGTTCACGAACTCCGTGT, the sensor-assay potency score (higher = more potent) worked out at 0.258.

As for TCACAGCAGCGCAAGCACCGGG, the sensor-assay potency score (higher = more potent) was -0.832.

TGTATTTTTCATGTTGTTCTTC yielded a sensor-assay potency score (higher = more potent) of 0.442.

TTGGAGGCCTCGATCTCCGCGG had a sensor-assay potency score (higher = more potent) of -1.29.

In turn, TTCATGTTGTTCTTCAGCCCTC returned a sensor-assay potency score (higher = more potent) of -0.239.

In the case of TAGGTGTCCAGCTCCTCGCTGA, the sensor-assay potency score (higher = more potent) is -0.37.

On to AAGATAGTGATGTTGATCTGGG, for which the sensor-assay potency score (higher = more potent) is -0.107.

TAGAACTTGCCGGTGAACATGT: the sensor-assay potency score (higher = more potent) was found to be 0.14.

As for TAGCAGTAGAACTTGCCGGTGA, the sensor-assay potency score (higher = more potent) is 0.148.

In turn, TAGGTCTCCTTCTGGTTCCAGG registered a sensor-assay potency score (higher = more potent) of -0.883.

Sequence TCGATCTCCGCGGTCACCCTTC gave a sensor-assay potency score (higher = more potent) of -1.09.

In turn, TTGTTCTTCAGCCCTCTCGGCA registered a sensor-assay potency score (higher = more potent) of -1.05.

For another assay, the target named is C1orf101. Described as above. The conditions noted are these: shRNA.
TCTAACTTAATAGTACTTCTGG gave a sensor-assay potency score (higher = more potent) of 0.677.

As to TAGTGCATCATCTTTTGTCATT, the sensor-assay potency score (higher = more potent) was -1.07.

TAACTCTATAGTACCACAGAAA registered a sensor-assay potency score (higher = more potent) of -1.26.

Take TTGAATATTCACTAGGTCGAAA: the sensor-assay potency score (higher = more potent) was -0.467.

TTGTATTGTGCCATCATCCAAA came in with a sensor-assay potency score (higher = more potent) of -0.463.

As for TTGGTTTCCTCTAATCTCCTTT, the sensor-assay potency score (higher = more potent) came to 0.267.

The sequence TTGATAGATTTCCATGTCCTGC registered a sensor-assay potency score (higher = more potent) of -1.09.

The sequence TAAAAACACAGCAATCTCCAGA yielded a sensor-assay potency score (higher = more potent) of -0.0485.

In turn, TTGACTTCCATGTCTGTGCTTC returned a sensor-assay potency score (higher = more potent) of 0.808.

The sequence TAACTTAATAGTACTTCTGGTA had a sensor-assay potency score (higher = more potent) of -0.353.

Consider TTCATGTAAACAACCACTCTGT, for which the sensor-assay potency score (higher = more potent) came out at 0.256.

On to TAAACAACCACTCTGTGCCATA, for which the sensor-assay potency score (higher = more potent) is -0.921.

The values are drawn from the OligoGym collection.
Note: reference of the scale not given here.
